Columns and labels:
Conditions in all cases: concentration: 1 μM,replicates: in singlicate; n = 1
MLK1 = system: T1, MLK1
T1 construct: gene MAP3K9

MLK2 = system: MLK2
MLK3 = system: MLK3
MRCKA = system: MRCKA
MRCKB = system: T2, MRCKB
T2 construct: gene CDC42BPB

MST1R = system: MST1R
MST1 = system: T3, MST1
T3 construct: gene STK4

MST2 = system: T4, MST2
T4 construct: gene STK3

MST3 = system: T5, MST3
T5 construct: gene STK24

MST4 = system: MST4
MTOR = system: MTOR
MUSK = system: MUSK
MYLK2 = system: MYLK2
MYLK4 = system: MYLK4
MYLK = system: MYLK
MYO3A = system: MYO3A
MYO3B = system: MYO3B
NDR1 = system: T6, NDR1
T6 construct: gene STK38

NDR2 = system: NDR2
NEK10 = system: NEK10
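Also: KINOMEscan kinase panel screen.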

SMILES	%Inh (MLK1) [%]	%Inh (MLK2) [%]	%Inh (MLK3) [%]	%Inh (MRCKA) [%]	%Inh (MRCKB) [%]	%Inh (MST1R) [%]	%Inh (MST1) [%]	%Inh (MST2) [%]	%Inh (MST3) [%]	%Inh (MST4) [%]	%Inh (MTOR) [%]	%Inh (MUSK) [%]	%Inh (MYLK2) [%]	%Inh (MYLK4) [%]	%Inh (MYLK) [%]	%Inh (MYO3A) [%]	%Inh (MYO3B) [%]	%Inh (NDR1) [%]	%Inh (NDR2) [%]	%Inh (NEK10) [%]
Cc1ccn2nc(-c3ccc(F)cc3)c(-c3ccncc3)c2c1.Cl [GW457859]	0	0	0	24	3	36	0	0	14	0	8	0	23	0	26	48	0	13	40	0
C[C@@H]1CNc2c(sc3ccc4nc(-c5ccncc5)ccc4c23)C(=O)N1	2	0	4	0	9	18	2	6	10	0	50	0	2	11	62	0	27	18	0	7
CS(=O)c1ccc(-c2coc3ccc(-c4n[nH]c(=O)o4)cc23)cc1 (centres unmarked)	9	6	0	4	0	0	0	0	24	5	17	0	20	24	41	0	0	2	22	56
COc1cc2nccc(Nc3ccc(Oc4ccccc4)cc3)c2cc1OC.Cl [GI261656]	0	0	15	0	0	30	0	0	0	0	10	0	0	0	7	6	0	0	29	18
CC(=O)Nc1nc2cnc(Nc3cc(NC(=O)c4cccc(CC(C)(C)C#N)c4)ccc3C)nc2s1	0	14	5	0	0	26	5	0	0	0	14	2	0	14	42	25	0	0	13	0
NC(=O)c1ccc(-c2cc3ncnc(SCC(=O)O)c3s2)cc1	0	0	0	0	0	21	0	0	0	0	39	0	0	0	0	0	3	31	0	0
O=C(Nc1ccccc1)c1cccc(Oc2ccc3nccn3n2)c1	0	0	0	9	0	7	25	14	37	0	14	73	0	0	0	0	0	0	22	0
CC(C)c1nc(-c2cccc(NS(=O)(=O)c3ccccc3)c2)c(-c2ccnc(Nc3ccc4c(c3)CN(C)CC4)n2)s1 [GSK1649598]	18	0	22	7	0	41	67	26	82	82	0	15	0	13	13	48	0	31	0	0
Cl.Cl.NC[C@H](CC1CCCCC1)NC(=O)c1ccc(-c2ccnc3[nH]ccc23)s1 [GSK1581428]	5	0	0	97.1	99.1	26	0	0	9	55	14	61	62	99.9	66	0	0	95.8	79	17
O=c1[nH]cc(-c2ccc(O)cc2)c2sc(-c3ccncc3)cc12 [GSK1033723]	0	0	3	22	14	44	1	7	6	0	18	0	33	44	26	0	0	38	8	12
CN1CCN(CCNc2nc3cc(Oc4ccc(NC(=O)Nc5cc(C(F)(F)F)ccc5F)cc4)ccc3[nH]2)CC1.Cl.Cl [GW768504]	0	40	0	0	4	0	16	0	0	0	0	97.3	6	0	0	0	20	51	7	0
COC(=O)c1cccc(NC(=O)NC2CCN(c3ccnc(NCc4ccc(F)cc4)n3)CC2)c1 [GSK1379860]	0	0	0	12	0	31	0	0	0	0	23	0	7	0	0	0	0	0	0	1
Cl.Nc1n[nH]c2cc(-c3ccccn3)ccc12 [GSK2189892]	0	0	15	0	0	27	0	0	0	0	0	0	5	29	18	0	0	0	0	2
CC(C)S(=O)(=O)N1CCN(Cc2ccc3c(c2)nc(NC(=O)c2ccsc2)n3C[C@H](O)c2ccccc2)CC1 [GW635815]	90.6	43	79	0	16	36	5	0	1	0	14	27	15	0	16	8	0	35	24	2
COc1cccc(CNC(=O)NC2CCN(c3ccnc(Nc4cc(OC)c(OC)c(OC)c4)n3)C2)c1 (centres unmarked) [GSK1379765]	25	26	41	17	0	49	0	27	0	0	31	83	11	9	20	27	0	15	0	14
CNC(=O)c1ccccc1Nc1nc(Nc2cccc(CS(C)(=O)=O)c2)ncc1C.O=CO [GSK1520489]	97.5	80	72	2	4	93.4	80	49	34	54	2	69	18	99.8	30	28	0	92.2	80	14
C[C@@H]1CCN(C(=O)N2CCCC2)C[C@@H]1N(C)c1ncnc2[nH]ccc12	97.4	33	67	0	0	8	100	23	25	0	8	0	5	3	2	1	0	4	0	30

SMILES	%Inh (MLK1) [%]	%Inh (MLK2) [%]	%Inh (MLK3) [%]	%Inh (MRCKA) [%]	%Inh (MRCKB) [%]	%Inh (MST1R) [%]	%Inh (MST1) [%]	%Inh (MST2) [%]	%Inh (MST3) [%]	%Inh (MST4) [%]	%Inh (MTOR) [%]	%Inh (MUSK) [%]	%Inh (MYLK2) [%]	%Inh (MYLK4) [%]	%Inh (MYLK) [%]	%Inh (MYO3A) [%]	%Inh (MYO3B) [%]	%Inh (NDR1) [%]	%Inh (NDR2) [%]	%Inh (NEK10) [%]
CC(=O)Nc1ccc(-c2cc3ncnc(SCC(=O)O)c3s2)cc1	0	18	0	0	0	25	2	16	24	2	3	12	9	14	6	5	0	0	8	25
Cn1ccc2ncnc(Oc3ccc(NC(=O)Nc4cc(C(C)(C)C)on4)c(Cl)c3)c21	11	21	0	13	0	73	0	0	6	0	37	80	13	0	17	0	40	0	1	0
FC(F)(F)c1cc(Br)cc(Nc2nccc(-c3cnn4ncccc34)n2)c1 [GW810578]	0	17	11	0	0	0	5	0	0	17	0	18	1	29	8	9	8	19	13	40
Cc1ccc2c(-c3ccnc(Nc4ccc(C(F)(F)F)cc4)n3)cnn2n1 [GW819776]	7	35	3	0	16	0	13	39	0	0	0	7	9	23	19	0	0	37	10	31
O=C(NOCC1CC1)c1cc(Br)c(F)c(F)c1Nc1ccc(I)cc1Cl	0	0	0	0	0	31	3	6	18	0	26	9	0	0	0	0	20	33	0	0
C[C@@H](Oc1cc(-n2cnc3ccc(-c4ccncc4)cc32)sc1C(N)=O)c1ccccc1Cl [GSK483724]	0	23	31	0	10	44	24	21	0	0	32	28	48	94.9	13	0	0	10	0	12
N#Cc1cccc(C(=O)NC2CCN(c3ccnc(Nc4ccc(F)cc4)n3)C2)c1 (centres unmarked) [GSK1379708]	1	0	9	6	0	39	2	0	0	0	4	0	0	0	0	4	0	0	41	1
CCn1c(-c2nonc2N)nc2cncc(CNC3CCNCC3)c21.Cl [SB-747651]	3	0	0	7	4	31	19	0	0	0	30	9	4	0	8	5	0	1	0	20
COc1cc(Nc2nccc(N3CCC(NC(=O)c4cccc(C#N)c4)C3)n2)cc(OC)c1OC (centres unmarked) [GSK1379751]	52	34	25	18	0	21	0	0	0	0	0	0	0	4	0	46	0	0	0	6
O=C(Nc1cccc(C(F)(F)F)c1)c1cccc(Oc2ccc3nccn3n2)c1	9	7	8	23	3	3	29	0	0	28	0	12	0	0	6	0	0	80	0	0
NC(=O)Nc1sc(-c2ccc(F)cc2)cc1C(N)=O [GW789449]	39	25	35	0	0	0	37	49	21	25	23	0	11	97.8	10	0	0	3	7	3
CN(c1ccccc1CNc1nc(Nc2ccc3c(c2)CC(=O)N3)ncc1C(F)(F)F)S(C)(=O)=O	95.4	77	92.9	0	0	65	14	70	30	77	21	71	4	2	0	0	0	33	12	0
C[C@@H]1CNc2c(sc3ccc4nc(-c5ccc(O)cc5)ccc4c23)C(=O)N1	0	9	0	0	0	23	0	42	25	0	0	0	14	10	65	22	93.2	26	0	7
CN(c1cccc(CNc2nc(Nc3ccc4c(c3)CC(=O)N4)ncc2C(F)(F)F)c1)S(C)(=O)=O	93.3	82	87	0	0	15	0	10	16	2	24	58	74	24	0	0	1	49	0	0
O=C1NCCc2[nH]c(-c3ccncc3)cc21	0	0	13	0	0	51	3	20	23	0	0	34	20	5	33	7		20	0	14
Cn1ccc2ncnc(Oc3ccc(NC(=O)Nc4cncc(C(F)(F)F)c4)c(Cl)c3)c21	0	0	0	0	0	0	0	0	0	0	7	95	0	0	0	0	0	0	0	11
